SW480 rereplic = A quantitative high throughput screen for small molecules that induce DNA re-replication in SW480 colon adenocarcinoma cells. SW480 DNA re-replication, Hoechst DNA content imaging, 48 h. Potency, µM (highest dose often 46.1 µM), without a hit: at the top dose re-replication activation, most hits filed as activators. hit rate 1.8% among 340,000; note: % of control where 0% means no effect; nearly all actives have a fitted effect of over 55% in size
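Image-based read-out: total Hoechst fluorescence of nuclei (405 nm excitation, 500-530 nm emission), with hits raising the fraction of high-intensity nuclei. SW480 colon cells incubated 48 hr with compounds at 37 C.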
HT1080 IDH1KD tx = qHTS for induction of synthetic lethality in tumor cells producing 2HG: qHTS for the HT-1080-IDH1KD cell line; HT-1080 IDH1 knockdown viability, ATP luminescence, 48 h; Potency, µM (series often up to 46.1 µM), for the others: at the highest dose activity, negative = toxicity, actives largely listed as cytotoxic; hit rate 2% among 360,000; AID 686971, 2013;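 note: 0% = DMSO wells and -100% = cell-free medium wells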
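CellTiter-Glo luminescence after 48 h compound exposure at 37 degrees C of IDH1-knockdown HT-1080 cells in 5% FBS RPMI. %Activity scaled between DMSO wells and cell-free media wells, with curves fitted and assigned curve classes.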
KB-V1 cytotox = qHTS assay for MDR1-selective chemotherapeutics: Primary screen using the drug-selected MDR subline cells KB-V1. KB-V1 MDR cells viability, CellTiter-Glo, 72 h. hit rate 3.4% among 400,000. Potency, µM (top dose mostly 46.1 µM), usual class: cytotoxic; note: % is set by controls: 0 for no effect and ±100 for the full control effect; nearly all actives have a fitted effect of over 60% in size
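In this primary screen, KB-V1 cells overexpressing P-gp are incubated with library compounds (lowest to highest concentration) for 72 h at 37 degrees C before a luminescent ATP viability read.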
MCF10A rerep = A quantitative high throughput screen for small molecules that induce DNA re-replication in MCF 10a normal breast cells. MCF 10A DNA re-replication, Hoechst nuclear intensity, 48 h. Potency, µM (series often up to 46.1 µM), for the others: at the highest dose activity, positive = re-replication, actives largely listed as activators. hit rate 2.9% among 350,000. AID 624296, 2012; note: % of control where 0% means no effect; nearly all actives have a fitted effect of over 50% in size
HT1080-NT tox = qHTS for induction of synthetic lethality in tumor cells producing 2HG: qHTS for the HT-1080-NT fibrosarcoma cell line; AID 686970, 2013; Potency, µM (titrated, usually from 46.1 µM), for the others: at the highest dose activity, negative = less viability, usual class: cytotoxic; HT-1080-NT fibrosarcoma viability, CellTiter-Glo ATP luminescence, 48 h; hit rate 1.6% among 360,000;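 note: NT is the 2HG producing partner of a matched IDH1 knockdown line; 0% = DMSO-treated cells and -100% = media-only wells without cells; nearly all actives have a fitted effect of over 55% in size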
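Read-out is CellTiter-Glo luminescence after 10 minutes at room temperature, following 48 hours' compound treatment of HT-1080-NT cells (750 cells/well, RPMI, 5% FBS, 37 degrees C).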
KB-3-1 tox = qHTS assay for MDR1-selective chemotherapeutics: Primary screen using the parental adenocarcinoma cell KB-3-1. KB-3-1 viability, CellTiter-Glo ATP luminescence, 72 h. Potency, µM (doses to about 46.1 µM), usual class: cytotoxic. hit rate 1.4% among 400,000; note: % is set by controls: 0 for no effect and ±100 for the full control effect; nearly all actives have a fitted effect of over 60% in size
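Multi-concentration cytotoxicity screen in KB-3-1 cells grown in DMEM lacking phenol red with 10% FBS. After 72 h at 37 °C with compound, ATP-dependent luminescence was recorded.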
* marks the source's active call; other numbers are inactive results; i = inactive; ? = inconclusive; nt = no result shown; [ ] = another dose, or the depositor's remark. An excerpt weighted towards active compounds, which were near 8% of everything screened. Calls come from the whole dose curve; as a rule, active = well fitted curve in the direction sought with a large enough effect; inconclusive = small, poorly fitted or top-dose-only effect, or another doubt; inactive = no such curve, though single readings can be large; an effect the other way counts as inactive or inconclusive. Potency is the fitted concentration of half-maximal effect.

SMILES | SW480 rereplic | HT1080 IDH1KD tx | KB-V1 cytotox | MCF10A rerep | HT1080-NT tox | KB-3-1 tox
CNS(=O)(=O)c1cccc(C(=O)OCC(=O)N2CC(C)OC(C)C2)c1 (stereo not given) | -22% | 5% | i | -16% | 10% | i
COc1ccc(CNC(=O)c2cn(Cc3ccc(S(=O)(=O)N(C)C)cc3)c(=O)s2)cc1 | nt | ? | 23µM* | nt | -7% | ?
CCCC1=C(C(=O)OCC)C(/C=C/c2ccccc2)n2ncnc2N1 (stereo not given) | ? | 11µM* | ? | ? | 22µM* | 8.9µM*
O=c1c(-c2ccc3c(c2)OCCO3)coc2cc(O)cc(O)c12 | -3% | 13% | i | -182%[0.0737 µM] | 2% | i
CCN(CC)S(=O)(=O)c1cccc(C(=O)Nc2nc3cc4c(cc3s2)OCCO4)c1 | 2% | ? | 4.6µM* | -5% | 11µM* | ?
O=C(CN1CCC(C(=O)c2ccc(Cl)cc2)CC1)Nc1ccc2c(c1)OCCO2 | -9% | ? | 9.2µM* | 22% | ? | ?
CCCCCCCCCCCC[n+]1ccc2ccccc2c1 | ? | nt | nt | 55% | nt | nt
O=C(N1CCOCC1)N1CCC(c2nc(-c3ccc(S(=O)(=O)N4CCOCC4)cc3)no2)CC1 | -1% | 5% | i | 14% | -4% | i
Cc1cccc(N2C(=O)c3cccc4c(N5CCCCC5)c([N+](=O)[O-])cc(c34)C2=O)c1C | 0% | -5% | ? | ? | -4% | i
Cc1ccc(-n2nnnc2SCC(=O)NCC2(N3CCOCC3)CCCCC2)c(C)c1 | -4% | -3% | 21µM* | ? | 4% | i
CC(C)C(=O)NC(c1ccc(Cl)cc1Cl)c1ccc2cccnc2c1O (stereo not given) | ? | ? | i | 20% | ? | i
CCOc1ccc(N2C(=O)CC(SCCN)C2=O)cc1 (stereo not given) | -4% | 11% | i | -188%[0.0737 µM] | 7% | i
O=C(NNC(=S)NC(=O)c1ccccc1)c1cccnc1 | 1% | 0% | i | 1% | -12% | i
CCc1nc(SCC(=O)O)c(C#N)cc1C | -22% | 11% | i | -1% | 13% | i
OC(c1ccc(Cl)cc1)c1ncc(-c2ccc(Oc3ccccc3)cc2)[nH]1 (stereo not given) | nt | 23µM* | i | nt | 23µM* | ?
COc1ccc(-c2nnc(SCc3cc(C)cc(C)c3)o2)cc1 | -2% | 14% | 21µM* | 27% | 22% | i
CCOC(=O)c1c(-c2cccs2)csc1NC(=O)COC(=O)c1c(C)noc1C | 6% | -7% | 21µM* | ? | -20% | i
CC(C)Oc1ccc(C(CCN)C2CCCCC2)cc1 (stereo not given) | ? | 15µM* | 16µM* | ? | 15µM* | ?
CCN(CC)C(=O)CSc1nnc2nnc3cc(Cl)ccc3n12 | 18% | ? | ? | 8% | ? | ?
CC1Cc2ccccc2N1C(=O)CSc1nncs1 (stereo not given) | -4% | 1% | i | -2% | 1% | i
O=C(c1ccccc1)C(I)(I)N1CCOCC1 | nt | nt | i | nt | nt | ?
CCOC(=O)c1cnc2ccc(C)cc2c1Nc1ccc(N2CCOCC2)cc1 | 16% | ? | i | 21µM* | ? | ?
CC(=O)c1nn(-c2cccc(Br)c2)cc1C(=O)c1ccc(Cl)cc1 | ? | ? | i | 4.6µM* | ? | i
COc1ccccc1C1(O)CCN(C(=O)c2cccs2)CC1 | -2% | -4% | 21µM* | 1% | -2% | i
CC(=O)NC(=O)c1ccc(-c2ccc(Cl)cc2)o1 | -13% | 20% | 8.2µM* | -1% | 24% | ?

Screens as filed in PubChem.
